From PubChem BioAssay (NCATS)
Records with an inconclusive call do not appear. Unmarked numbers belong to inactive results. The source made the active and inactive calls. Calls follow the shape of the dose curve; as a rule, active = well fitted curve in the direction sought with a large enough effect; inconclusive = small, poorly fitted or top-dose-only effect, or another doubt; inactive = no such curve, though single readings can be large; an effect the other way counts as inactive or inconclusive.

Columns and labels:
[1] = qHTS of pediatric cancer cell lines to identify multiple opportunities for drug repurposing: Primary screen for U-2 OS cells (AID 1347096); also: nearly all actives have a fitted effect of over 50% in size
Outline: (§1)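 Cells (500-1,000/well) in growth media were settled 5 h at 37 degrees C, then given compounds for 48 h. Viability was read as CellTiter-Glo luminescence. Primary runs used MIPE at 11 points (0.78 nM-46 µM) and NPC at 8 points (0.59 nM-46 µM); follow-ups used 11 points.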

[2] = qHTS of pediatric cancer cell lines to identify multiple opportunities for drug repurposing: Primary screen for Saos-2 cells (AID 1347097); also: nearly all actives have a fitted effect of over 40% in size
Outline: (§2)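 Plated cells (500-1,000 per well, growth media) were allowed to settle for 5 hours, treated with compound dilutions for 48 hours, then lysed with CellTiter-Glo for 15 min at room temperature before luminescence reading.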

[3] = qHTS of pediatric cancer cell lines to identify multiple opportunities for drug repurposing: Primary screen for SK-N-SH cells (AID 1347098); also: nearly all actives have a fitted effect of over 65% in size
Outline: (§3)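 Cells (500-1,000/well) rested 5 h, then received compounds for 48 h; metabolically active cells were measured by CellTiter-Glo luminescence. Final concentrations spanned up to 46 µM (MIPE, 11-point) or 0.59 nM-46 µM (NPC, 8-point) in primary screens, 11-point in follow-ups.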

[4] = qHTS of pediatric cancer cell lines to identify multiple opportunities for drug repurposing: Primary screen for NB1643 cells (AID 1347099); also: nearly all actives have a fitted effect of over 50% in size
Outline: as §2

[5] = qHTS of pediatric cancer cell lines to identify multiple opportunities for drug repurposing: Primary screen for LAN-5 cells (AID 1347100)
Outline: as §1

[6] = qHTS of pediatric cancer cell lines to identify multiple opportunities for drug repurposing: Primary screen for BT-12 cells (AID 1347101); also: nearly all actives have a fitted effect of over 25% in size
Outline: as §3

[7] = qHTS of pediatric cancer cell lines to identify multiple opportunities for drug repurposing: Primary screen for Rh18 cells (AID 1347102); also: nearly all actives have a fitted effect of over 65% in size
Outline: as §1

[8] = qHTS of pediatric cancer cell lines to identify multiple opportunities for drug repurposing: Primary screen for OHS-50 cells (AID 1347103); also: nearly all actives have a fitted effect of over 40% in size
Outline: as §3

[9] = qHTS of pediatric cancer cell lines to identify multiple opportunities for drug repurposing: Primary screen for RD cells (AID 1347104); also: nearly all actives have a fitted effect of over 55% in size
Outline: as §2

[10] = qHTS of pediatric cancer cell lines to identify multiple opportunities for drug repurposing: Primary screen for MG 63 (6-TG R) cells (AID 1347105); also: nearly all actives have a fitted effect of over 50% in size
Outline: as §2
Potency is read from the fitted curve at half-maximal effect.

| SMILES | Potency [1] | Potency [2] | Potency [3] | Potency [4] | Potency [5] | Potency [6] | Potency [7] | Potency [8] | Potency [9] | Potency [10] |
| --- | --- | --- | --- | --- | --- | --- | --- | --- | --- | --- |
| C#Cc1cccc(Nc2ncnc3cc(OC)c(OCCCCCCC(=O)NO)cc23)c1 | 1.48 µM (active) | 0.209 µM (active) | 0.121 µM (active) | 0.0743 µM (active) | 0.332 µM (active) | 2.17 µM (active) | 0.469 µM (active) | 0.485 µM (active) | 0.187 µM (active) | 0.118 µM (active) |
| c1ccc2c(CCNc3ccc(Nc4ccncc4)cc3)c[nH]c2c1 | inactive | 14.8 µM (active) | 19.2 µM (active) | 5.26 µM (active) | 4.18 µM (active) | 21.7 µM (active) | 18.7 µM (active) | 6.85 µM (active) | 26.4 µM (active) | – |
| Cc1cc(Nc2cc(N3CCN(C)CC3)nc(C=Cc3ccccc3)n2)n[nH]1 | 34 µM (active) | 3.03 µM (active) | 3.5 µM (active) | 34 µM (active) | 0.679 µM (active) | 7.89 µM (active) | 3.82 µM (active) | 2.22 µM (active) | – | 21.5 µM (active) |
| Nc1ccn([C@@H]2CS[C@H](CO)O2)c(=O)n1 | inactive | inactive | inactive | inactive | inactive | inactive | inactive | inactive | inactive | inactive |
| C=CC(=O)Nc1cc2c(Nc3ccc(F)c(Cl)c3)ncnc2cc1OCCCN1CCOCC1 | 7.43 µM (active) | 5.9 µM (active) | 2.73 µM (active) | 23.5 µM (active) | 6.62 µM (active) | – | 8.33 µM (active) | 7.69 µM (active) | 18.7 µM (active) | 23.5 µM (active) |
| O=C(NCCCNc1nc(Nc2cccc(NC(=O)N3CCCC3)c2)ncc1I)c1cccs1 | inactive | 3.32 µM (active) | 17.1 µM (active) | 11.8 µM (active) | 0.833 µM (active) | 24.3 µM (active) | 14.8 µM (active) | 24.3 µM (active) | – | 3.72 µM (active) |
| O=C(C=Cc1cccc(S(=O)(=O)Nc2ccccc2)c1)NO | 5.4 µM (active) | 6.79 µM (active) | 6.22 µM (active) | 0.679 µM (active) | 1.21 µM (active) | 11.1 µM (active) | 1.91 µM (active) | 3.95 µM (active) | – | 6.79 µM (active) |
| CNc1nccc(-c2cccnc2Oc2cc(C(=O)Nc3cccc(C(F)(F)F)c3)ccc2C)n1 | 11.8 µM (active) | 16.6 µM (active) | 9.61 µM (active) | 11.8 µM (active) | 16.6 µM (active) | 19.3 µM (active) | 18.7 µM (active) | 15.3 µM (active) | – | 4.69 µM (active) |
| O=C(CCCCCCNC(=O)c1cnc(N(c2ccccc2)c2ccccc2)nc1)NO | inactive | 11.8 µM (active) | 10.8 µM (active) | 3.72 µM (active) | 4.69 µM (active) | 17.2 µM (active) | 5.9 µM (active) | 6.85 µM (active) | 13.2 µM (active) | 14.8 µM (active) |
| Cn1cncc1[C@@](N)(c1ccc(Cl)cc1)c1ccc2c(c1)c(-c1cccc(Cl)c1)cc(=O)n2C | 18.7 µM (active) | 18.7 µM (active) | 8.57 µM (active) | 18.7 µM (active) | 5.9 µM (active) | 21.7 µM (active) | 16.6 µM (active) | 7.69 µM (active) | 16.6 µM (active) | 23.5 µM (active) |
| CN1CCN(Cc2ccc(NC(=O)Nc3ccc(Oc4cc(NC(=O)C5CC5)ncn4)cc3)cc2C(F)(F)F)CC1 | inactive | 0.59 µM (active) | 0.764 µM (active) | 0.526 µM (active) | 2.35 µM (active) | 0.485 µM (active) | – | – | 0.662 µM (active) | 1.87 µM (active) |
| CN(C)c1nc(Cc2ccc(NC(=O)c3ccc4ccccc4c3)cc2)nc(Cl)c1CC(=O)O | inactive | inactive | inactive | inactive | inactive | inactive | inactive | inactive | – | inactive |
| C=C1C(=CC=C2CCC[C@]3(C)[C@@H]([C@H](C)C=C[C@H](C)C(C)C)CC[C@@H]23)C[C@@H](O)C[C@@H]1O | 3.72 µM (active) | 2.96 µM (active) | 1.92 µM (active) | 0.935 µM (active) | 0.469 µM (active) | – | 0.743 µM (active) | 0.685 µM (active) | 1.66 µM (active) | 5.9 µM (active) |
| O=C(Nc1ncc(-c2cc(C(F)F)nn2-c2c(Cl)cccc2Cl)s1)C1CC1 | 1.87 µM (active) | 0.209 µM (active) | 0.482 µM (active) | 3.32 µM (active) | 0.332 µM (active) | 0.968 µM (active) | – | – | 0.418 µM (active) | – |
| CN1c2cc(O)c(N=NC(N)=O)cc2CC1S(=O)(=O)O (configuration not stated) | inactive | inactive | inactive | inactive | inactive | inactive | inactive | inactive | inactive | inactive |
